Shiga toxin inh: Shiga toxin inhibition; Vero cells, Shiga toxin protein synthesis inhibition reporter; inhibition, % at 38.7 µM; 290,000 compounds, 9.2% hits; in the data active = inhibition mostly above about 28%, no sharp cut-off; inactive = mostly below about 43%
Pf growth 96h: P. falciparum growth inhibition at 96 hour, primary screen for plastid delayed-death inhibitors. P. falciparum luciferase reporter growth, 96 h. Potency, µM (top dose mostly 28.7 µM), most hits filed as inhibitors. 320,000 compounds, 6.9% hits. AID 504834
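Compounds incubated with erythrocytes infected by luciferase-expressing P. falciparum (2% hematocrit, 0.05% parasitemia final) for 96 hours, 37 C in 5% CO2. Growth inhibition scored as decreased luciferase luminescence.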
HCMV inh: blocks human cytomegalovirus replication; HFF cells, HCMV-luciferase reporter, 72 h; active compounds read low; activity change, negative = inhibition, % at 57.5 µM; 410,000 compounds, 4.5% hits; in the data active = activity change below about -60%; inconclusive = no clear call, values can overlap the other calls; inactive = above about -39%
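Compounds were evaluated in HFFs infected with an HCMV luciferase reporter virus (MOI 1 PFU/cell). Luciferase in lysates collected 72 h post infection served as the replication measure.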
Pf growth 48h: P. falciparum growth inhibition at 48 hours (one generation); AID 504832; P. falciparum luciferase growth in erythrocytes, 48 h; 310,000 compounds, 5.9% hits; Potency, µM (doses to about 28.7 µM), actives largely listed as inhibitors
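Luciferase-expressing P. falciparum in infected erythrocytes (2% hematocrit, 0.1% parasitemia final) in RPMI 1640/0.5% Albumax were exposed to compound for 48 hours at 37 C, 5% CO2; growth read as luminescence.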
Cycloheximide cs: affects cycloheximide protein synthesis inhibition readout, counter-screen; cell reporter, cycloheximide protein synthesis inhibition counterscreen; 300,000 compounds, 12% hits; AID 2314; max response, %; in the data active = max response mostly above about 13%, no sharp cut-off; inactive = mostly below about 14%; note: read at 38.3 µM for the half of the compounds with a filed dose
A number is an active result; i = inactive; ? = inconclusive; nt = no result given; + = active, no number; ! = not active in a repeat; [ ] = remark or other dose. Compounds with a hit are over-represented: about 20% of the library has one in this group of screens. Unless noted, calls come from the whole dose curve; as a rule, active = well fitted inhibition curve with a large enough effect; inconclusive = small, poorly fitted or top-dose-only effect, or another doubt; inactive = no such curve, though single readings can be large or run the other way.

SMILES | Shiga toxin inh | Pf growth 96h | HCMV inh | Pf growth 48h | Cycloheximide cs
COc1ccccc1-n1cnc2cc(NCc3cccs3)ccc21 | 44.2 | nt | ? | i | 23.2
CCCCCCc1cc2cc(-c3nnc(-c4cc(OC)c(OC)c(OC)c4)o3)c(=O)oc2cc1O | i | i | nt | i | i
O=C(O)c1ccc(Nc2ccc([N+](=O)[O-])c3nonc23)cc1 | i | ? | i | i | i
Cc1ccc(SCC(=O)Nc2ccc3oc(-c4ccc(F)cc4)nc3c2)cc1 | nt | nt | i | nt | nt
CCN1C(=O)[C@@H]2[C@@H](c3ccc(-c4ccc(Cl)c(Cl)c4)cc3)N3CCCC[C@@]3(C(=O)OC)[C@@H]2C1=O | nt | ? | i | i | nt
CCOC(=O)C1(Cc2cccc(F)c2)CCN(Cc2cnn(CC)c2)CC1 | i | i | i | i | i
CCOC(=O)C1CCN(S(=O)(=O)c2c(Cl)ccc3nonc23)CC1 | i | 2.3µM | -113 | i | i
O=C(CCCn1c(=O)c2ccccc2n(CC(=O)NCc2ccco2)c1=O)NCc1ccco1 | i | i | i | i | i
Cc1oc(-c2ccc(Cl)cc2)nc1Cn1c(=O)cc(C)c2c(C)nn(-c3ccccc3)c21 | nt | nt | i | nt | nt
O=C(NCc1ccc(-c2nc3ccccc3s2)cc1)c1ccco1 | 71 | i | i | ? | 34
O=C(COc1ccc(Br)cc1Cl)c1ccc[nH]1 | 68.6 | i | i | i | 38.3
CC/C(=N/NC(=O)c1ccc(Br)cc1)c1ccc(OCCN2CCOCC2)cc1 | 52 | ? | i | i | i
Cc1ccc2oc(C(=O)N(Cc3ccccc3)C3CCS(=O)(=O)C3)c(C)c2c1 (configuration not stated) | i | ? | i | i | i
Cn1c(N)c(C(=O)COC(=O)c2cc(-c3ccco3)nc3ccccc23)c(=O)n(Cc2ccccc2)c1=O | i | 9.28µM | nt | ? | i
O=c1[nH]c(SCc2ccccc2F)nc2ccccc12 | i | i | i | i | i
C/C(=N\O)c1ccc2c(c1)CC(C)O2 (configuration not stated) | i | i | i | i | 13
Cn1nnnc1SCc1nnc(-c2ccccc2Br)o1 | 86 | i | i | i | 33
CCNC(=O)c1cc2c(=O)n3cccc(C)c3nc2n(Cc2ccc(C)cc2)c1=N | i | i[5.75 µM] | ? | i | i
COc1ccc(/C=C2\SC(=S)N(N3CCOCC3)C2=O)c(OC)c1 | i | i | i | i | i
O=C(Nc1cc(C(F)(F)F)ccc1N1CCOCC1)c1ccc2ccccc2n1 | i | ? | i | i | 23
Cc1ccn2c(Nc3ccc4c(c3)OCO4)c(-c3ccccn3)nc2c1 | 39 | ? | -98 | 12µM | 77
O=C(COc1ccccc1Cl)c1ccc[nH]1 | i | i | i | i | 30.4
Cc1ccccc1OCCCC(=O)Nc1nncs1 | i | i | i | i | i
CS(=O)(=O)N(CC(=O)N/N=C/c1cccc2c1OCCO2)c1ccccc1Br | i | i | i | i | i
COc1ccc(C2=NNC(c3cccnc3)=Nc3ccccc32)cc1 | i | 6.6µM | i | i | i
SMILES | Shiga toxin inh | Pf growth 96h | HCMV inh | Pf growth 48h | Cycloheximide cs
CC1(C)CC(NC(=O)C2CCN(S(=O)(=O)c3cccc(C(F)(F)F)c3)CC2)CC(C)(C)N1 | nt | ? | i | i | nt
Cc1nnc(NC(=O)CSc2nc3ccccc3o2)s1 | i | ? | i | i | i
COc1ccc(Cn2c(CCC(=O)Nc3ccc(C)c(C)c3)nc3cccnc32)cc1 | i | i | i | ? | i
O=C(NNS(=O)(=O)c1ccc(Br)cc1)c1ccncc1 | i | i | i | i | i
C#CCOc1ccc(C2C3=C(CCCC3=O)N(CC(=O)O)C3=C2C(=O)CCC3)cc1Br | i | i | i | i | i
CCCCCCSc1ccc(-c2nc3ccccn3c2NCCCC)cc1 | nt | ? | i | ? | nt
CC(NC(C)c1ccccc1Cl)C(=O)Nc1cccc(S(=O)(=O)N2CCCCC2)c1 (configuration not stated) | nt | 13.1µM | ? | 10.4µM | nt
CC(NC(=O)c1cc2ccccc2o1)c1cccs1 (configuration not stated) | i | 8.3µM | i | nt | i
COc1cccc2c3cccc(OC)c3c3[nH]cnc3c12 | nt | nt | i | nt | nt
Cc1cccc(NC(=O)COC(=O)c2ccccc2SCC(=O)N2CCCC2)c1 | i | i | i | i | i
C=C[C@@H](C)N(Cc1ccc(OC)cc1)S(=O)(=O)N(Cc1ccccc1)[C@H](C=C)C(C)C | nt | ? | i | 3.29µM | nt
COc1ccc(CNC(=O)c2ccc3ccccc3n2)cc1OC | i | i | ? | i | i
CC(=O)N(c1ccc(N(C(C)=O)S(=O)(=O)c2ccccc2)cc1)S(=O)(=O)c1ccccc1 | i | i | i | i | i
COc1ccc(Sc2nnc(-c3ccccc3)cc2C#N)cc1 | i | ? | i | nt | i
COC(=O)c1sc(NC(=O)c2ccncc2)nc1C | i | i | i | i | i
Cc1c(C(=O)NCc2cccnc2)sc2nc(-c3ccc(F)cc3)cn12 | 45 | ? | i | i | 30
COc1ccc(NC(=O)c2coc3ccccc23)cc1OC | 71 | i | i | i | 20
C=NC(C(=O)NC1C(=O)N2C1SC(C)(C)C2C(=O)O)c1ccccc1 (configuration not stated) | nt | i | nt | i | nt
Clc1nc(-c2ccccc2)cc(-c2ccc(Br)cc2)n1 | nt | nt | i | nt | nt
COc1ccc([C@@H]2[C@@H]3C(=O)N(C(C)(C)C)C(=O)[C@@H]3[C@]3(CC(C)C)C(=O)N(c4ccc(C(F)(F)F)cc4)C(=O)N23)cc1 | i | 3.7µM | i | 11.7µM | i
CCNC(=S)NNC(=O)c1cc(-c2cccc(C)c2)nc2ccccc12 | i | ? | i | i | 20.9
Clc1ccc(OCc2nc(-c3ccncc3)no2)c(Cl)c1 | 122 | 10µM | i | i | 64
COc1ccc(C(=O)c2c3ccc([N+](=O)[O-])cc3[n+]([O-])n2CCCC(N)=O)cc1 | nt | ? | i | ? | nt
CC1CCCN(C(=O)CNC(=O)c2ccco2)C1 (configuration not stated) | 53 | i | i | i | 33
CCOc1cc(/C=N/NC(=O)c2cccnc2)ccc1O | i | i | i | i | i
COc1ccc(CNC(=O)c2c(C)oc3c2C(=O)c2ccccc2C3=O)cc1 | i | 3.3µM | ? | ? | i
CCOC(=O)c1oc2ccc(S(=O)(=O)N3CCOCC3)cc2c1C | i | 1.9µM | i | i | i
CC[n+]1c(/C=C/c2ccc(OC(C)=O)c(OC)c2)ccc2ccccc21 | 61.2 | ? | i | ? | 40.0
CCOC(=O)C1CCCN(c2c(NCCN(CC)c3ccccc3)c(=O)c2=O)C1 (configuration not stated) | i | i | i | 10.4µM | i
CCC(=O)NCCc1nc2cc(NC(=O)c3ccccc3Cl)ccc2n1C | 62 | i | i | i | 32
